Drawing on PubChem BioAssay (NCATS), this text covers Potency, outcome and activity, negative = cell killing for five molecules.

Each structure is given as a SMILES string. Inconclusive results are not listed. Values without a mark were called inactive. Active and inactive are the calls of the source. The call rests on the fitted dose curve; in most records, active means well fitted curve in the direction sought with a large enough effect; inconclusive means small, poorly fitted or top-dose-only effect, or another doubt; inactive means no such curve, though single readings can be large; an effect the other way counts as inactive or inconclusive.

The subject of one experiment is MCC-26. Briefly: qHTS assay to identify novel small-molecules to repurpose for Merkel cell carcinoma treatment (AID 1296009). Further: nearly all actives have a fitted effect of over 60% in size. The settings on record: MCC and control cell lines, CellTiter-Glo viability, 72 h; series mostly up to 46 µM. The method in brief:
(§1)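 After compound transfer in DMSO, plates were kept 72 hr at 37 degree celsius. Luminescent ATP signal from CellTiter-Glo served as viability measure, normalized against DMSO and no-cell controls.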
Background: Quantitative high-throughput screening tests each substance at several concentrations.

The subject of a further experiment is MKL-1. The description is as above. The settings on record: MCC and control cell lines, CellTiter-Glo viability, 72 h; series mostly up to 46 µM. The method in brief: as §1
(In ATP-based viability assays light output follows the ATP content of the culture.)

Another experiment concerns MKL-2. The experiment is described as above. The settings on record: MCC and control cell lines, CellTiter-Glo viability, 72 h; series mostly up to 46 µM. The method in brief:
as §1

Another experiment has as its system NIH3T3. The description is as above. The settings on record: MCC and control cell lines, CellTiter-Glo viability, 72 h; at 44.8 µM (top of the series) unless noted. The method in brief: as §1
In a further experiment the test system is UISO. The experiment is described as above. The settings on record: MCC and control cell lines, CellTiter-Glo viability, 72 h; series mostly up to 46 µM. The method in brief:
as §1

A further experiment concerns WaGa. The experiment is described as above. The settings on record: MCC and control cell lines, CellTiter-Glo viability, 72 h; series mostly up to 46 µM. The method in brief: as §1
Another experiment relates to C33A. As to the kind of experiment: Primary qHTS to identify gynecologic anti-cancer compounds using libraries of approved drugs and bioactive compounds (AID 1345084). Further: nearly all actives have a fitted effect of over 55% in size. The settings on record: Gynecologic cancer cell panel viability, ATPlite luminescence, 48 h; series mostly up to 57.5 µM. The method in brief:
(§2)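 Cells, 1,000 per well, plated 16 h, then exposed 48 h at 37 C to compounds. Viability by ATPlite luminescence after 15 min at room temperature.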

The test system of another experiment is CAOV3. The experiment is described as above. The settings on record: Gynecologic cancer cell panel viability, ATPlite luminescence, 48 h; series mostly up to 57.5 µM. The method in brief: as §2
The test system of another experiment is CASKI. The experiment is described as above. The settings on record: Gynecologic cancer cell panel viability, ATPlite luminescence, 48 h; series mostly up to 57.5 µM. The method in brief: as §2
For the next experiment, the system named is Es-2. The description is as above. The settings on record: Gynecologic cancer cell panel viability, ATPlite luminescence, 48 h; series mostly up to 57.5 µM. The method in brief:
as §2

In a further experiment the test system is HeLa. The experiment is described as above. The settings on record: Gynecologic cancer cell panel viability, ATPlite luminescence, 48 h; series mostly up to 57.5 µM. The method in brief:
as §2

The subject of a further experiment is Hek293T. The description is as above. The settings on record: Gynecologic cancer cell panel viability, ATPlite luminescence, 48 h, control line for the selectivity index; series mostly up to 57.5 µM. The method in brief: as §2
The test system of a further experiment is JEG-3. Described as above. The settings on record: Gynecologic cancer cell panel viability, ATPlite luminescence, 48 h; series mostly up to 57.5 µM. The method in brief: as §2
For the next experiment, the system named is OV90. The experiment is described as above. The settings on record: Gynecologic cancer cell panel viability, ATPlite luminescence, 48 h; series mostly up to 57.5 µM. The method in brief: as §2
A further experiment relates to PA-1. The description is as above. The settings on record: Gynecologic cancer cell panel viability, ATPlite luminescence, 48 h; series mostly up to 57.5 µM. The method in brief: as §2
A further experiment has as its system Tov-21-G. Described as above. The settings on record: Gynecologic cancer cell panel viability, ATPlite luminescence, 48 h; series mostly up to 57.5 µM. The method in brief:
as §2

The test system of a further experiment is Tov112D. The description is as above. The settings on record: Gynecologic cancer cell panel viability, ATPlite luminescence, 48 h; series mostly up to 57.5 µM. The method in brief:
as §2

Experiment [1] can be described thus: Drug repurposing screens with cells derived from glioblastoma tumor samples (AID 1345199). Further: nearly all actives have a fitted effect of over 40% in size. Further: potency means the concentration at half of the fitted maximal effect. The settings on record: GBM patient neurospheres viability, ATP luminescence, 48 h. The method in brief:
(§3)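 Four patient lines of CD133+ GBM neurospheres were screened at several concentrations; hits were retested in those lines plus three slower-growing GBM lines, using 48-hour treatment and ATP-based viability.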

A further experiment concerns astro. Described as above. The settings on record: viability, ATP luminescence, 48 h; series mostly up to 45.9 µM. The method in brief: as §3
A further experiment relates to SKOV3. Briefly: Primary qHTS to identify gynecologic anti-cancer compounds using libraries of approved drugs and bioactive compounds (AID 1345084). Further: nearly all actives have a fitted effect of over 55% in size. The settings on record: Gynecologic cancer cell panel viability, ATPlite luminescence, 48 h; series mostly up to 57.5 µM. The method in brief:
as §2

Setting [2] is: at 45.9 µM (top of the series), tumour line B.
The mark [3] stands for this setting: at 45.9 µM (top of the series), tumour line D.
Where [4] appears, read: at 46.1 µM (top of the series), tumour line C.
On the % scale 0 is the no-effect control and ±100 the full control effect.

Turning to `Cc1ccc(C(C)C)cc2c(C)ccc1-2`, the Potency result with MCC-26, with MKL-1, in the experiment with MKL-2, with UISO, in the experiment with WaGa and in the experiment with C33A was “inactive” each time. In addition, the Potency entry in the experiment with CAOV3, with CASKI, with Es-2, in the experiment on HeLa, in the experiment with Hek293T and with JEG-3 was “inactive” each time. In addition, the Potency result with OV90, in the experiment with PA-1, with Tov-21-G, in the experiment on Tov112D and in the experiment on astro was “inactive” each time. The call in the experiment on NIH3T3 was inactive. The activity, negative = cell killing in experiment [1] (setting [2]) was -9%; in experiment [1] (setting [3]), 5.15%; in [1] (setting [4]), -3.49%.

Consider `CN(C)CC[C@@H](c1ccc(Cl)cc1)c1ccccn1`, for which the Potency result in the experiment on MCC-26, in the experiment on MKL-1, in the experiment on MKL-2, in the experiment on UISO, in the experiment on WaGa and with C33A was “inactive” each time. In addition, the Potency entry in the experiment on CAOV3, in the experiment on CASKI, in the experiment with Es-2, in the experiment on HeLa, with Hek293T and with JEG-3 was “inactive” throughout. In addition, the Potency result in the experiment on OV90, with PA-1, in the experiment with SKOV3, in the experiment on Tov-21-G, in the experiment with Tov112D and in the experiment on astro was “inactive” throughout. For the same molecule, in the experiment with NIH3T3, the molecule was called inactive.

With `CNC(=O)Oc1ccc2c(c1)[C@]1(C)CCN(C)[C@@H]1N2C`, the Potency entry in the experiment with MCC-26, in the experiment with MKL-1, with MKL-2, in the experiment on UISO, with WaGa and in the experiment with C33A was “inactive” each time. Besides, the Potency entry in the experiment with CAOV3, with CASKI, with Es-2, in the experiment on HeLa, with Hek293T and with JEG-3 was “inactive” throughout. The Potency entry with OV90, with PA-1, in the experiment on SKOV3, in the experiment on Tov-21-G, with Tov112D and in the experiment on astro was “inactive” each time. For the same molecule, in the experiment with NIH3T3, the outcome was inactive. Moreover, the activity, negative = cell killing in experiment [1] (setting [2]) is -15.9%; in [1] (setting [3]), -13.4%; in [1] (setting [4]), -13.5%. Besides, in [1] (tumour line A), the Potency was 35.5 µM (active).

For the molecule `O=C(Oc1ccccc1C(=O)O)c1ccccc1O`, the Potency entry in the experiment with MCC-26, with MKL-1, in the experiment with MKL-2, with UISO, in the experiment with WaGa and in the experiment with C33A was “inactive” throughout. The Potency entry in the experiment on CAOV3, in the experiment with CASKI, in the experiment with Es-2, in the experiment with HeLa, in the experiment with Hek293T and in the experiment with JEG-3 was “inactive” in each case. The Potency entry in the experiment with OV90, with PA-1, in the experiment on SKOV3, with Tov-21-G, with Tov112D and with astro was “inactive” each time. Besides, the call in the experiment on NIH3T3 was inactive. Moreover, the activity, negative = cell killing in experiment [1] (setting [2]) is -6.94%; in experiment [1] (setting [3]), -16.8%; in [1] (at 46 µM (top of the series), tumour line A), -11.8%; in experiment [1] (setting [4]), 0.529%.

With `CN(N=O)C(=O)N[C@@H]1[C@@H](O)[C@H](O)[C@@H](CO)O[C@@H]1O`, the Potency result with MCC-26, in the experiment with MKL-1, with MKL-2, in the experiment with UISO, in the experiment on WaGa and in the experiment with C33A was “inactive” throughout. The Potency entry with CAOV3, with CASKI, in the experiment on Es-2, in the experiment on HeLa, with Hek293T and in the experiment on JEG-3 was “inactive” each time. The Potency entry with OV90, in the experiment on PA-1, with Tov-21-G, in the experiment on Tov112D and in the experiment on astro was “inactive” each time. Also, the outcome with NIH3T3 was inactive. For the same molecule, the activity, negative = cell killing is -1.98% in [1] (at 20 µM (top of the series), tumour line C); -12% in experiment [1] (at 21.2 µM (top of the series), tumour line B); 1.48% in experiment [1] (at 21.2 µM (top of the series), tumour line D); -15.9% in experiment [1] (at 21.3 µM (top of the series), tumour line A).
